Screening results from PubChem BioAssay.
MmCpn inh = inhibitors of Methanococcus maripaludis chaperonin TRiC (MmCpn); purified Mm-Cpn ATPase, ADP Transcreener TR-FRET; Potency, µM (series often up to 76.9 µM), without a hit: top-dose activity, negative = inhibition, usual class: inhibitors; actives 0.031% (n = 330,000); active = well fitted inhibition curve with a large enough effect; inconclusive = small, poorly fitted or top-dose-only effect; also: potency is read from the fitted curve at half-maximal effect; % is scaled to controls: 0 for no effect and ±100 for the full control effect; nearly all actives have a fitted effect of over 80% in size
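Purified archaeal chaperonin (25 nM final) was preincubated with compound for 10 min at 37°C, then ATP (10 uM final) was added for 30 min at 37°C in Tris pH 7.4/KCl/MgCl2/DTT buffer. ADP was quantified by HTRF Transcreener TR-FRET.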
Rango dissoc inh = inhibitors of RanGTP-induced Rango-importin beta complex dissociation; O95149+P62826; Biochemical FRET Rango-importin beta, RanGTP-induced dissociation; Potency, µM (highest dose often 46.1 µM), without a hit: at the highest dose activity change, negative = inhibition; actives 0.071% (n = 340,000); AID 540253; also: potency is read from the fitted curve at half-maximal effect; % of control where 0% means no effect; nearly all actives have a fitted effect of over 45% in size
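Two FRET readings bracket the reaction: one 5 min after compound meets Rango–importin beta, another 45 min after RanGTP-RCC1 (0.6 uM Ran, 0.2 uM RCC1, 2 mM GTP) is added. Only the second defines inhibition.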
Rango complex inh = prevents formation of the Rango-importin beta complex; Q14974; Rango CFP/YFP FRET sensor + importin beta, 45 min; Potency, µM (series often up to 92.2 µM), without a hit: at the highest dose inhibition of complex formation; actives 0.031% (n = 340,000); AID 540263;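 also: potency is read from the fitted curve at half-maximal effect; 0% = DMSO wells and 100% = buffer wells lacking importin beta; nearly all actives have a fitted effect of over 15% in size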
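Inhibition scored from the CFP 486 nm/YFP 530 nm FRET ratio 45 min after adding 0.125 microM importin beta to 50 nM Rango biosensor preincubated 5 min with compound (room temperature, PBS with DTT, Tween-20, BSA). No-importin wells as positive control.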
D3 ag = D3 dopamine receptor (human) agonism. D3R DiscoveRx beta-arrestin cells, luminescence, 90 min. max activation, %. P35462. actives 0.58% (n = 410,000); in the data active = max activation above about 30%; also: 0% is about no effect
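Agonist mode: compounds and dopamine controls were applied to plated cells for 90 min at 37 degrees C after an overnight attachment at 1500 cells/well. Luminescent read-out followed 30 - 60 minutes at room temperature with DiscoveRx detection reagent.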
PTAP TSG101 blk = blocks PTAP/TSG101 interaction to inhibit HIV-1 budding. Potency, µM (doses to about 115 µM), inactives show at the highest dose activity change, negative = inhibition, usual class: inhibitors. Q99816. Fluorescence polarization, FITC-PTAP peptide / Tsg101 binding. 340,000 tested, under 10 active. AID 493005; active = well fitted inhibition curve with a large enough effect in the main read-out, with a control signal flat, not every such curve was filed as active; inconclusive = small, poorly fitted or top-dose-only effect, or effect the other way, or a change in a side signal; inactive = no such curve, though single readings can be large or run the other way; also: potency is read from the fitted curve at half-maximal effect; % of control where 0% means no effect
Target sequence (Q99816 whole entry, looked up): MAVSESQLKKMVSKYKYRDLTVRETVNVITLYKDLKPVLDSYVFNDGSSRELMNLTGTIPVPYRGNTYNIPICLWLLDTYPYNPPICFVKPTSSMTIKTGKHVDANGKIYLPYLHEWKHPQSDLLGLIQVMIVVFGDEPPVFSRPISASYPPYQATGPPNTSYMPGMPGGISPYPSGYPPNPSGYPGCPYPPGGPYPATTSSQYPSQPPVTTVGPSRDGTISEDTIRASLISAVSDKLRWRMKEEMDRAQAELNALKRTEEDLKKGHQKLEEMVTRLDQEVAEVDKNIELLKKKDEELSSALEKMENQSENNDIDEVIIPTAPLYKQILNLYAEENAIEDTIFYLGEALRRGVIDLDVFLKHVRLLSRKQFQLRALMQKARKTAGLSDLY
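Fluorescence anisotropy tracks displacement of a FITC-tagged PTAP peptide (50 nM) from the Tsg101 binding domain (10 uM), following a 20 min room-temperature incubation at pH 7.5.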
D3 antag = blocks the human D3 dopamine receptor; P35462; D3R cells, DiscoveRx beta-arrestin luminescence, antagonist mode; stronger effect = lower value; max response, negative = inhibition, %; actives 2.5% (n = 360,000); in the data active = max response below about -50%; inconclusive = no clear call, values can overlap the other calls; also: % is scaled to controls: 0 for no effect and ±100 for the full control effect
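Cells expressing the human receptor were seeded at 1500 cells/well, incubated overnight at 37 degrees C in 5% CO2, then exposed to library compounds with dopamine controls for 90 minutes at 37 degrees C before luminescent detection.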
* = called active by the depositor. An excerpt weighted towards active compounds, which were near 2.9% of everything screened. Unless noted, calls follow the shape of the full dose curve.

S=C=Nc1cccc(C2(N3CCCCC3)CCCCC2)c1 was read as MmCpn inh -1%, Rango dissoc inh 15%, Rango complex inh 1%, D3 ag 84*, PTAP TSG101 blk -1% and D3 antag 12.
`S=P(N1CCCCCC1)(N1CC1)N1CC1` gave Rango dissoc inh -4%, Rango complex inh 2%, D3 ag 2, PTAP TSG101 blk -1% and D3 antag 6.
`c1ccc(C(OCCN2CCNCC2)c2ccccc2)cc1` gave MmCpn inh 0%, Rango dissoc inh 13%, Rango complex inh 3%, D3 ag -1, PTAP TSG101 blk -1% and D3 antag -68*.
`CN(C)C1(CNC(=O)Nc2ccc(Cl)c(Cl)c2)CCCCC1` gave MmCpn inh 5%, Rango dissoc inh 0%, Rango complex inh -3%, D3 ag -27, PTAP TSG101 blk -5% and D3 antag -55*.
For O=C(c1ccc(CS(=O)(=O)c2ccccc2)o1)N1CCC2(CC1)OCCO2 the results were MmCpn inh 1%, Rango dissoc inh -15%, Rango complex inh 0%, D3 ag 34*, PTAP TSG101 blk 0% and D3 antag 9.
Screening O=C(c1ccc(CNS(=O)(=O)c2ccccc2)cc1)N1CCC2(CC1)OCCO2 returned MmCpn inh -4%, Rango dissoc inh -15%, Rango complex inh 4%, D3 ag 0, PTAP TSG101 blk -2% and D3 antag -53*.
`Cc1ccc(C2CC3CCC(C2)N3Cc2ccccc2F)cc1` (stereo unspecified) gave MmCpn inh 0%, Rango dissoc inh 5%, Rango complex inh 4%, D3 ag -9, PTAP TSG101 blk 0% and D3 antag -82*.
`CC(C)N1CCN(c2ccc(O)cc2)CC1` gave MmCpn inh 2%, Rango dissoc inh -1%, Rango complex inh 3%, D3 ag -5, PTAP TSG101 blk 0% and D3 antag -7.
For c1ccc(C2(N3CCCCC3)CCCCC2)cc1 the results were MmCpn inh 0%, Rango dissoc inh 2%, Rango complex inh -3%, D3 ag 0, PTAP TSG101 blk 0% and D3 antag 0.
`O=C1NCCN(Cc2cccc(Oc3ccccc3)c2)C1CC(=O)N1CCCCC1` (stereo unspecified) gave MmCpn inh -4%, Rango dissoc inh -29%, Rango complex inh inconclusive, D3 ag 6, PTAP TSG101 blk 0% and D3 antag 5.
`CN1CCN(Cc2cc(C(C)(C)C)c(O)c(C(C)(C)C)c2)CC1` gave MmCpn inh -1%, Rango dissoc inh -4%, Rango complex inh -2%, D3 ag -9, PTAP TSG101 blk -8% and D3 antag -82*.
O=C(c1ccc2c(c1)OCO2)C1CCCN(CC2CCCCC2)C1 (stereo unspecified) was read as MmCpn inh -1%, Rango dissoc inh -18%, Rango complex inh -3%, D3 ag -26, PTAP TSG101 blk -3% and D3 antag -83*.
OC(c1ccccc1)(c1ccccc1)C1CN2CCC1CC2 (stereo unspecified) was read as MmCpn inh 0%, Rango dissoc inh -8%, Rango complex inh -1%, D3 ag 0, PTAP TSG101 blk -4% and D3 antag -70*.
For O=C(c1cc(F)ccc1F)C1CCCN(CCCc2ccccc2)C1 (stereo unspecified) the results were MmCpn inh -4%, Rango dissoc inh 1%, Rango complex inh -3%, D3 ag -15, PTAP TSG101 blk -1% and D3 antag -74*.
Screening COc1ccc(CN2CCCC(C(=O)c3sccc3C)C2)cc1O (stereo unspecified) returned MmCpn inh 0%, Rango dissoc inh -10%, Rango complex inh 0%, D3 ag -20, PTAP TSG101 blk -3% and D3 antag -74*.
Screening C[C@]12C[C@H]3S[C@H]3C[C@@H]1CC[C@@H]1[C@@H]2CC[C@]2(C)[C@@H](O)CC[C@@H]12 returned D3 ag 1.
